High-throughput results: PubChem, National Center for Advancing Translational Sciences (NCATS)
An excerpt weighted towards active compounds, which were near 10% of everything screened.
NS1 inh: inhibitors of influenza NS1 protein function. Potency, µM (top dose mostly 46.1 µM), without a hit: top-dose activity, positive = more growth. 0.4% of 270,000 active; calls by dose curve; note: actives are rising curves; nearly all actives have a fitted effect of over 50% in size
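In this qHTS, NS1 from influenza A is expressed in budding yeast, where it slows growth. Cells are switched from glucose to 2% galactose medium (pH 6.0, -URA), treated with compound, and growth recovery is read at OD600.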
Pf growth 48h: P. falciparum growth inhibition at 48 hours (one generation); P. falciparum luciferase growth in erythrocytes, 48 h; Potency, µM (top dose mostly 28.7 µM), for inactives: top-dose activity change, negative = inhibition, usual class: inhibitors; 5.9% of 310,000 active; AID 504832; note: % is set by controls: 0 for no effect and ±100 for the full control effect
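A one-generation exposure of luciferase-tagged malaria parasites in RPMI 1640/Albumax erythrocyte culture, 37 C and 5% CO2. Inhibition is inferred from decreased luminescence after adding detection reagent.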
SARS PLpro yeast: blocks SARS-CoV papain-like protease in a yeast assay; 0.19% of 330,000 active; S. cerevisiae expressing SARS-CoV PLpro, growth rescue; Potency, µM (series often up to 32.9 µM), without a hit: top-dose activity, positive = growth rescue, hits mostly activators; calls by dose curve; note: 0% is about no effect; nearly all actives have a fitted effect of over 55% in size
Pf growth 96h: P. falciparum growth inhibition at 96 hours; 6.9% of 320,000 active; AID 504834; P. falciparum luciferase reporter growth, 96 h; Potency, µM (titrated, usually from 28.7 µM), inactives show top-dose activity change, negative = inhibition, most hits filed as inhibitors; note: % is set by controls: 0 for no effect and ±100 for the full control effect
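P. falciparum expressing integrated firefly luciferase grown in erythrocytes (2% hematocrit, 0.05% parasitemia final) with compounds for 96 hours at 37 C, 5% CO2. Growth inhibition read as loss of luminescence after adding luciferase detection reagent.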
Starred values were filed as active, the others as inactive; ? = inconclusive; . = no result given. Unless noted, calls come from the whole dose curve; as a rule, active = well fitted inhibition curve with a large enough effect; inconclusive = small, poorly fitted or top-dose-only effect, or another doubt; inactive = no such curve, though single readings can be large or run the other way. Potency is the fitted concentration of half-maximal effect.

SMILES | NS1 inh | Pf growth 48h | SARS PLpro yeast | Pf growth 96h
CCCOC1(NC(=O)c2ccccc2)C(C)=CC(=O)C=C1C | -2% | 15% | -1% | 3.3µM*
COc1cccc(-c2nnc3sc(-c4ccc(Cl)cc4)nn23)c1 | 1% | 6% | -1% | -10%
Cc1cccn2c(=O)c(/C=C3\SC(=S)NC3=O)c(NCCCN3CCOCC3)nc12 | 7% | 13µM* | -2% | ?
O=C(CCc1nc2ccccc2s1)OCC(=O)c1ccc[nH]1 | 0% | 24% | 0% | 0%
CCOC(=O)c1cnc(-n2nc(C)cc2C)nc1NNc1nc(C)cc(C)n1 | -2% | 0.59µM* | 0% | 2.9µM*
O=C(CNC(=O)c1ccc(F)cc1)N/N=C/c1cc(Br)ccc1OC(=O)/C=C/c1ccco1 | -1% | 13µM* | -1% | ?
Clc1ccc(/C=C\c2nccc3c2[nH]c2ccccc23)cc1 | . | 4.7µM* | -5% | 20%
COc1ccccc1OCC(=O)Nc1sc2c(c1C(=O)NCC1CCCO1)CCC2 (stereo unspecified) | 8% | 13µM* | -9% | 10µM*
O=C(O)/C(=C/c1ccco1)NC(=O)c1ccc(Br)o1 | 7% | ? | -1% | 13µM*
O=C(Cn1c(=O)oc2ccccc21)N1CCCCC1 | 7% | ? | 5% | 31%
CCOc1ccc(C(=O)COC(=O)c2cc(=O)[nH]c3ccccc23)cc1 | . | 13% | 0% | -8%
COc1ccc(CC(=O)Nc2nc(C)cs2)cc1OC | -7% | 7% | 0% | 12µM*
CN(C)CCN1C(=O)C(O)=C(C(=O)c2cc3ccccc3o2)C1c1ccc(N(C)C)cc1 (stereo unspecified) | -8% | 54% | -3% | 9.3µM*
COc1ccc2nc(NC(=O)CCc3ccc(OC)c(OC)c3)sc2c1 | . | ? | 0% | 12µM*
CCCC(NC(=O)c1ccc(Br)o1)c1nc2ccccc2[nH]1 (stereo unspecified) | . | . | -5% | .
CC(Cc1ccccc1)NC(=O)c1ccc(N)cc1 (stereo unspecified) | 12% | 102% | 5% | 12µM*
Cc1cc(OCC(=O)NNC(=O)c2cccs2)ccc1Br | 3% | 28% | -1% | ?
c1ccc(-c2nnc(CN3CCCCC3)o2)cc1 | 5% | 33% | -2% | 5%
CCCN(CCC)CCCNC(=O)c1nn(-c2cccc(OC)c2)c(=O)c2ccccc12 | . | ? | 1% | 12µM*
Cc1ccc(OCC(=O)N(Cc2ccccc2)c2c(N)n(Cc3ccccc3)c(=O)[nH]c2=O)c(C)c1 | . | ? | -9% | ?
O=C(Cc1c(F)cccc1Cl)Nc1nc2ccccc2s1 | -3% | 24% | -3% | 14%
CN(Cc1ccccc1)C(=O)CCS(=O)(=O)c1ccc2c(c1)oc(=O)n2C | 4% | -19% | -3% | 13µM*
C/C(=N\Nc1ccc([N+](=O)[O-])cc1[N+](=O)[O-])C(C)(C)C(C(=O)O)C(=O)O | 6% | 6% | 1% | -18%
COc1cnc(-c2ccccn2)nc1NC(C)C | . | 15µM* | -8% | ?
Cc1ccccc1OCC(O)CO (stereo unspecified) | . | 3% | . | -14%
Cc1ccc(NC(=S)NC2CC3CCC(C2)N3Cc2ccco2)cc1C (stereo unspecified) | -3% | ? | 3% | 12µM*
COC(=O)c1[nH]c2ccc(C)cc2c1NC(=O)C(C)N1CCN(C2CCCCC2)CC1 (stereo unspecified) | -10% | ? | 3% | 10µM*
O=C1CSC(c2cn(-c3ccccc3)nc2-c2cc3ccccc3oc2=O)N1Cc1ccco1 (stereo unspecified) | 13% | 10µM* | -28% | ?
COc1ccccc1C(CNC(=O)c1ccc(NS(=O)(=O)c2ccc(F)c(C)c2)cc1)N1CCCC1 (stereo unspecified) | . | 9.3µM* | 8% | 12µM*
Cn1c(=O)oc2cc(S(=O)(=O)CCC(=O)N3CCN(c4ccccc4)CC3)ccc21 | -1% | ? | -1% | 9.3µM*
